Assay results: ChEMBL document CHEMBL1961873, “Compounds: GSK PKIS; Assays: Nanosyn kinase panel” (2012)
“And” between values parts separate entries of the source, which are not always exact repeats. Equal values may be shown once.

How the values were obtained:
[1] = target: T1, Inhibitor of nuclear factor kappa-B kinase subunit epsilon (Homo sapiens) (UniProt Q14164); conditions: at 1 µM;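 also: reported values are averaged percent inhibition figures against human IKKε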
T1 sequence (whole entry): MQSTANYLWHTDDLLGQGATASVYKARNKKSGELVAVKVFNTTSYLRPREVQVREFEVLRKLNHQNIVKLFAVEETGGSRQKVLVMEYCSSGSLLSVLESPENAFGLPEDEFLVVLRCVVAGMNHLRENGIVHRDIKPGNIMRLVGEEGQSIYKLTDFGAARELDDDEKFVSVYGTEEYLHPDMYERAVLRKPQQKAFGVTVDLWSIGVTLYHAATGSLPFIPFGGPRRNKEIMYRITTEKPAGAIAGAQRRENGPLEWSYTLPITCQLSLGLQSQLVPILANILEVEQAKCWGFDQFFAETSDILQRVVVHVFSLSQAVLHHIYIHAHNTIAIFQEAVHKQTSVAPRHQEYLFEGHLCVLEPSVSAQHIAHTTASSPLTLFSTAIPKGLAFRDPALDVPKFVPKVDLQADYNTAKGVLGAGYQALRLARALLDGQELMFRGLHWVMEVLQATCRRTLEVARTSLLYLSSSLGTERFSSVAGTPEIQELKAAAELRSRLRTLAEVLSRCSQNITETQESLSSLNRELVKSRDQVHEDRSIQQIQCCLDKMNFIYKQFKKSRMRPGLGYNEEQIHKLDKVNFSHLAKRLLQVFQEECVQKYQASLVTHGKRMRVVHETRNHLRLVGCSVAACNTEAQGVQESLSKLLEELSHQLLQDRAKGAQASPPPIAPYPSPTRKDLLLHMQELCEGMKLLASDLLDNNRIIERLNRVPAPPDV

[2] = target: T2, Serine/threonine-protein kinase Nek1 (Homo sapiens) (UniProt Q96PY6); conditions: at 0.1 µM
T2 sequence (whole entry): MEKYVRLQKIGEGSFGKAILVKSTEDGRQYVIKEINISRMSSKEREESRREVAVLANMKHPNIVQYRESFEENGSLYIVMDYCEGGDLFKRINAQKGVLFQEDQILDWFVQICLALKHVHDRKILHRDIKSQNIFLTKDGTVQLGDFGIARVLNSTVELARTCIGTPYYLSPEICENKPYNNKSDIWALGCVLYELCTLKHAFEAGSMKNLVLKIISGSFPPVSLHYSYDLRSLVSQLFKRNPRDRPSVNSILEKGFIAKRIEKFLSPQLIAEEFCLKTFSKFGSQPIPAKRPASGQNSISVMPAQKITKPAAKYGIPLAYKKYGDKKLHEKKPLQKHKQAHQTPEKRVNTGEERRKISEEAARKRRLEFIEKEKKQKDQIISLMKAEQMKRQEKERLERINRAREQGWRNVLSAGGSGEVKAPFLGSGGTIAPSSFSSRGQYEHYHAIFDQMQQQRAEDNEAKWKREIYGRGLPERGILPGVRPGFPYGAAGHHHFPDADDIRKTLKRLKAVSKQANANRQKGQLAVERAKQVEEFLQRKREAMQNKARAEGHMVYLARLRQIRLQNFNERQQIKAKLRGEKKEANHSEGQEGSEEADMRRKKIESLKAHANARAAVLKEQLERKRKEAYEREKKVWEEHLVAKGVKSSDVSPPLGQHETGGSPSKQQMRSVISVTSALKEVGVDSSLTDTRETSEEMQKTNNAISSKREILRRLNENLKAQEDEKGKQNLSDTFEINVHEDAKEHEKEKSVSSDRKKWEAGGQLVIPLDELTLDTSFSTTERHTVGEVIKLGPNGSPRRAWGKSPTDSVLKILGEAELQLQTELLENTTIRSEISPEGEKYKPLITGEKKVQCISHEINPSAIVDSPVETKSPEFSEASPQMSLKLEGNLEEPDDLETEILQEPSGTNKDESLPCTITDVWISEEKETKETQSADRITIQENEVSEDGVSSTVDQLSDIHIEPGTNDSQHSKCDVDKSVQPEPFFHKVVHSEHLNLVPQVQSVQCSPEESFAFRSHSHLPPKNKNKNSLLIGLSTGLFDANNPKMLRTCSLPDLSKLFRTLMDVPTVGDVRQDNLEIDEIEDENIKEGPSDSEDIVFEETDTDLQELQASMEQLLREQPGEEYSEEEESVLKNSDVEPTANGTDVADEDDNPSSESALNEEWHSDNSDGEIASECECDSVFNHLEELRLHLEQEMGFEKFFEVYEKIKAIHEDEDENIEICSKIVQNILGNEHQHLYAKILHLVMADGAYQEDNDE

[3] = target: T2, Serine/threonine-protein kinase Nek1 (Homo sapiens); conditions: at 1 µM
[4] = target: T3, Serine/threonine-protein kinase Nek2 (Homo sapiens) (UniProt P51955); conditions: at 0.1 µM
T3 sequence (whole entry): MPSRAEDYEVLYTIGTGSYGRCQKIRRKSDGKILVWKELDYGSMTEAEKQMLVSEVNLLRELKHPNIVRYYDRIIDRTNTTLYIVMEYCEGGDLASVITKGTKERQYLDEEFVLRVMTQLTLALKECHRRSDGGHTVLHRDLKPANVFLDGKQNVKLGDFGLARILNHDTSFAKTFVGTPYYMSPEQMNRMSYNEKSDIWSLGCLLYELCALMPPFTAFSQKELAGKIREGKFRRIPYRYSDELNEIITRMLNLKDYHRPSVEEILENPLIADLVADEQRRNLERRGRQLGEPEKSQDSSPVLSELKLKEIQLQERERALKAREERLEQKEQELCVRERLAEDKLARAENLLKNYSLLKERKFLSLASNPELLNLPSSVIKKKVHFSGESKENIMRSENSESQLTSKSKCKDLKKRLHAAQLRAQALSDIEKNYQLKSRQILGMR

[5] = target: T3, Serine/threonine-protein kinase Nek2 (Homo sapiens); conditions: at 1 µM
[6] = target: Serine/threonine-protein kinase Nek6 (Homo sapiens) (UniProt Q9HC98); conditions: at 0.1 µM
[7] = target: Serine/threonine-protein kinase Nek6 (Homo sapiens) (UniProt Q9HC98); conditions: at 1 µM
[8] = target: Serine/threonine-protein kinase Nek7 (Homo sapiens) (UniProt Q8TDX7); conditions: at 0.1 µM
[9] = target: Serine/threonine-protein kinase Nek7 (Homo sapiens) (UniProt Q8TDX7); conditions: at 1 µM
[10] = target: T4, Serine/threonine-protein kinase Nek9 (Homo sapiens) (UniProt Q8TD19); conditions: at 0.1 µM;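 also: reported value is the mean percent inhibition of NEK9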
T4 sequence (whole entry): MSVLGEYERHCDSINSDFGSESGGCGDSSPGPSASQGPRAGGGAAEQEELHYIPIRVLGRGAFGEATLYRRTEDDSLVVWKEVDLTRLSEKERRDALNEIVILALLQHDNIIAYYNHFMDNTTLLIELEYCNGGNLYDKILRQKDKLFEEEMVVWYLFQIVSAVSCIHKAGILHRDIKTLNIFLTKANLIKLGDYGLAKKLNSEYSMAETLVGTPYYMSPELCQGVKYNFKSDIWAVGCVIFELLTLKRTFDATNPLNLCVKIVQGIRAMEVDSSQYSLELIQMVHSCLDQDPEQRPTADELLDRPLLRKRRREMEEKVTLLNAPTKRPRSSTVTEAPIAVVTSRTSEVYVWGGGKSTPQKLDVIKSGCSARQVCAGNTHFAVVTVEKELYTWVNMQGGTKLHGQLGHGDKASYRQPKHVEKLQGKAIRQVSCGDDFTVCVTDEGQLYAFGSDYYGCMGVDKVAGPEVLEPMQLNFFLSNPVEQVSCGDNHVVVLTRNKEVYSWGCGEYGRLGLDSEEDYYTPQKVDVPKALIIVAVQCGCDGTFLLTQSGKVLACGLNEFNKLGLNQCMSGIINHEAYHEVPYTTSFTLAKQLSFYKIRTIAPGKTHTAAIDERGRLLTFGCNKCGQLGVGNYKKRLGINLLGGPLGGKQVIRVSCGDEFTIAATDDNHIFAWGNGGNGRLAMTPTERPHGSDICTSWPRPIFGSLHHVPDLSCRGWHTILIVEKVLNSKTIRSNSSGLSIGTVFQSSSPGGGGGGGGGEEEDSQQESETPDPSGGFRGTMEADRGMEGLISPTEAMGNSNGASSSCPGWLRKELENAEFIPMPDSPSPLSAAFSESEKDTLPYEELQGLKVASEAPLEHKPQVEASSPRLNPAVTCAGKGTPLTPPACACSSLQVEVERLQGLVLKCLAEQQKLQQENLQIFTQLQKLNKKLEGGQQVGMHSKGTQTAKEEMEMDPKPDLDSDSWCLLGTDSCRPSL

Serine/threonine-protein kinase Nek6 (Homo sapiens), sequence (Q9HC98 whole entry): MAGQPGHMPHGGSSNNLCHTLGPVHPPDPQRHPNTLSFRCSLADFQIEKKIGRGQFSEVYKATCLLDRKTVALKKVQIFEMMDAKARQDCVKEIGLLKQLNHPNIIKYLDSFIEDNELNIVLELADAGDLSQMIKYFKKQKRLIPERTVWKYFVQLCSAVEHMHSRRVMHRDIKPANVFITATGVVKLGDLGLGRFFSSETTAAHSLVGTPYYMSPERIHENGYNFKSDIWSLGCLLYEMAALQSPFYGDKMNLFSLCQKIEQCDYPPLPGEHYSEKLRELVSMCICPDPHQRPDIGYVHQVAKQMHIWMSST
Serine/threonine-protein kinase Nek7 (Homo sapiens), sequence (Q8TDX7 whole entry, looked up): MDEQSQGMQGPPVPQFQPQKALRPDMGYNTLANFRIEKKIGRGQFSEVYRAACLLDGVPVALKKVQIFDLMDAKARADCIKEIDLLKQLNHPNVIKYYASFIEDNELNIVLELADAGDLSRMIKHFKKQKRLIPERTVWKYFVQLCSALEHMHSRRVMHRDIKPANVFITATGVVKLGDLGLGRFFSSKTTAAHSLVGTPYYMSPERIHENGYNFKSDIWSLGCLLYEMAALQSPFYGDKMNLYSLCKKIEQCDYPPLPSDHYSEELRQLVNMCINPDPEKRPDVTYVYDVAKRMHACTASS

| Compound | inhibition [1] | inhibition [2] | inhibition [3] | inhibition [4] | inhibition [5] | inhibition [6] | inhibition [7] | inhibition [8] | inhibition [9] | inhibition [10] |
| --- | --- | --- | --- | --- | --- | --- | --- | --- | --- | --- |
| Cc1ccc(-c2cc3c(NC(=O)C4CC4)ncnc3o2)cc1 | 6.07% | 1.85% | 3.91% | 4.58% | 4.89% | 3.4% | 0.29% | 3.17% | 3.35% | 3.07% |
| Cc1nnc(-c2cccc(-c3ccc(C(=O)NCC4CC4)cc3)c2)o1 | 8.77% | 3.27% | 4% | 6.76% | 5.41% | 2.74% | 6.86% | 4.29% | 4.11% | 4.46% |
| CS(=O)(=O)CCNCc1ccc(-c2ccc3ncnc(Nc4ccc(OCc5cccc(C(F)(F)F)c5)cc4)c3c2)o1 | 4.77% | 3.08% | 8.21% | 7.25% | 6.57% | 0.78% | 4.95% | 2.96% | 7.52% | 4.02% |
| CN1CCC(C(=O)Nc2n[nH]c3nc(-c4ccc(O)cc4)c(Br)cc23)CC1 | 9.87% and 4.68% | 2.56% and 2.33% | 5.56% and 3.3% | 4.35% and 2.88% | 2.67% and 2.08% | 3.12% and 2.62% | 6.77% and 0.79% | 7.02% and 1.88% | 10% and 8.97% | 9.98% and 4.62% |
| CS(=O)(=O)CCNCc1ccc(-c2ccc3ncnc(Nc4ccc(OCc5ccccc5)cc4)c3c2)o1 | 4.6% | 2.22% | 2.22% | 4.68% | 3.32% | 2.28% | 3.11% | 2.47% | 3.65% | 5.77% |
| CN1CCN(Cc2ccc(-c3cc4ncnc(Nc5ccc(OCc6cccc(F)c6)c(Cl)c5)c4s3)o2)CC1 | 4.6% and 4.24% | 1.24% and 3.95% | 2.68% and 4.85% | 3.46% and 4.63% | 2.94% and 4.7% | -1.83% and 5.78% | 0.03% and 5.91% | 2.08% and 6.06% | 5.67% and 4.39% | -2.04% and 6.24% |
| CS(=O)(=O)Nc1ccc(-c2cc(-c3ccccc3)cc(C(N)=O)c2N)cc1 | 1.3% | 1.84% | 1.25% | 4.07% | 2.73% | 1.42% | -0.5% | 1.35% | 6.39% | 2.67% |
